Data reported in PubChem BioAssay (NCI).
This is part of a sample that, as a whole, favours compounds with a hit. Of some 83,000 tested, about 20% had one in any assay.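 The endpoint reported here, percent growth, reads 100 for growth as untreated, 0 for no net growth and -100 for all cells dead.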 The source made the active and inactive calls. Rule for the calls: active = growth percent below 10; inactive = the rest.

Key:
Assay in all cases: NCI-60 one-dose screen, 48 h (100 = growth as untreated, 0 = no growth, -100 = all killed)
DU-145 prostate = conditions: 10 µM unless noted
K-562 leukemia = conditions: 10 µM unless noted
MALME-3M melanoma = conditions: 10 µM unless noted
MDA-MB-231 breast = conditions: 10 µM unless noted
SF-268 CNS = conditions: 10 µM unless noted
SF-295 CNS = conditions: 10 µM unless noted
SF-539 CNS = conditions: 10 µM unless noted
UACC-257 melanoma = conditions: 10 µM unless noted
HCT-15 colon = conditions: 10 µM unless noted
HT29 colon = conditions: 10 µM unless noted
SNB-75 CNS = conditions: 10 µM unless noted
PC-3 prostate = conditions: 10 µM unless noted
SK-MEL-5 melanoma = conditions: 10 µM unless noted
UACC-62 melanoma = conditions: 10 µM unless noted
LOX IMVI melanoma = conditions: 10 µM
SK-MEL-28 melanoma = conditions: 10 µM unless noted
M14 melanoma = conditions: 10 µM unless noted
SNB-19 CNS = conditions: 10 µM unless noted
U251 CNS = conditions: 10 µM unless noted
RXF 393 renal = conditions: 10 µM unless noted

Measured: growth

CCOC(=O)c1ccc(Nc2sc(C(=O)c3ccc(Br)cc3)c(N)c2C#N)cc1
inactive: DU-145 prostate 10.8% | K-562 leukemia 12.9% | MALME-3M melanoma 31.8% | MDA-MB-231 breast 52.9% | SF-268 CNS 33.5% | UACC-257 melanoma 38.2% | HCT-15 colon 27% | PC-3 prostate 17.5% | SK-MEL-5 melanoma 12.6% | UACC-62 melanoma 36.7% | LOX IMVI melanoma 38.8% | SK-MEL-28 melanoma 36.3%
active: SF-295 CNS -11.1% | SF-539 CNS -1.74% | HT29 colon 2.05% | SNB-75 CNS -18.6%

Cn1c2ccccc2c2nnc(NCCCCO)nc21
inactive: DU-145 prostate 103% | K-562 leukemia 99.7% | MALME-3M melanoma 98.3% | MDA-MB-231 breast 99.3% | SF-268 CNS 91.1% | SF-295 CNS 113% | SF-539 CNS 92.6% | UACC-257 melanoma 113% | M14 melanoma 88% | HCT-15 colon 88.9% | HT29 colon 102% | SNB-75 CNS 56.2% | SNB-19 CNS 94.7% | U251 CNS 103% | PC-3 prostate 100% | SK-MEL-5 melanoma 94.4% | UACC-62 melanoma 103% | LOX IMVI melanoma 89.1% | SK-MEL-28 melanoma 109%

C[n+]1c(/C=C\C=C\N2CCCCC2)sc2ccccc21
active: K-562 leukemia -14.4% | MALME-3M melanoma -4.48% | SF-295 CNS -10.3% | SF-539 CNS 4.51% | UACC-257 melanoma -44% | M14 melanoma 0.396% | HT29 colon 1.33% | PC-3 prostate 2.78% | SK-MEL-5 melanoma -59.7% | UACC-62 melanoma 3.09%
inactive: DU-145 prostate 23.1% | MDA-MB-231 breast 17.7% | SF-268 CNS 12.9% | HCT-15 colon 57.7% | SNB-75 CNS 14.4% | U251 CNS 14.5% | LOX IMVI melanoma 14.1% | SK-MEL-28 melanoma 39.4%

N=C(N)c1nn(C2OC(CO)C(O)C2O)c2nc[nH]c(=O)c12 (configuration not stated)
active: DU-145 prostate -49.1% | K-562 leukemia -5.78% | MALME-3M melanoma -39.9% | MDA-MB-231 breast -15.3% | SF-268 CNS -7.38% | SF-295 CNS 8.51% | SF-539 CNS -43.8% | UACC-257 melanoma 3.08% | M14 melanoma -54.8% | HCT-15 colon 0.318% | SNB-75 CNS 9.13% | SNB-19 CNS 5.88% | PC-3 prostate -3.91% | SK-MEL-5 melanoma -97% | LOX IMVI melanoma -27.8% | SK-MEL-28 melanoma -53.9%
inactive: HT29 colon 11.7% | U251 CNS 16%

C[n+]1cc2cc3c(cc2c2ccccc21)OCO3
active: MALME-3M melanoma -0.635% | SF-268 CNS -0.333% | SF-295 CNS 9.18%
inactive: DU-145 prostate 57.3% | K-562 leukemia 49.1% | MDA-MB-231 breast 90.1% | SF-539 CNS 38.8% | UACC-257 melanoma 69.5% | HCT-15 colon 97.2% | HT29 colon 63% | SNB-75 CNS 22.5% | SNB-19 CNS 16.1% | PC-3 prostate 51.6% | SK-MEL-5 melanoma 43.1% | UACC-62 melanoma 72.7% | LOX IMVI melanoma 63.2% | SK-MEL-28 melanoma 45.6%

CC(C)(CC(=O)O)CC(=O)O
inactive: DU-145 prostate 111% | K-562 leukemia 107% | MALME-3M melanoma 107% | MDA-MB-231 breast 95.5% | SF-268 CNS 102% | SF-295 CNS 110% | SF-539 CNS 95% | UACC-257 melanoma 113% | M14 melanoma 101% | HCT-15 colon 105% | HT29 colon 101% | SNB-75 CNS 90.2% | SNB-19 CNS 99.2% | U251 CNS 109% | PC-3 prostate 101% | SK-MEL-5 melanoma 97.7% | UACC-62 melanoma 98.7% | LOX IMVI melanoma 104% | SK-MEL-28 melanoma 99.2%

O=C1NCC2CCCC1C2 (configuration not stated)
inactive: DU-145 prostate 113% | K-562 leukemia 106% | MALME-3M melanoma 109% | MDA-MB-231 breast 102% | RXF 393 renal 103% | SF-268 CNS 103% | SF-539 CNS 111% | UACC-257 melanoma 81.7% | M14 melanoma 96.7% | HCT-15 colon 104% | HT29 colon 105% | SNB-75 CNS 77.2% | SNB-19 CNS 99.6% | U251 CNS 112% | SK-MEL-5 melanoma 107% | UACC-62 melanoma 105% | LOX IMVI melanoma 103% | SK-MEL-28 melanoma 110%

CCNc1ncnc2[nH]ncc12
inactive: DU-145 prostate 117% | K-562 leukemia 119% | MALME-3M melanoma 72% | MDA-MB-231 breast 107% | SF-268 CNS 112% | SF-295 CNS 112% | SF-539 CNS 96.2% | UACC-257 melanoma 89.2% | M14 melanoma 107% | HCT-15 colon 102% | HT29 colon 108% | SNB-75 CNS 88.9% | SNB-19 CNS 104% | U251 CNS 101% | SK-MEL-5 melanoma 101% | LOX IMVI melanoma 98% | SK-MEL-28 melanoma 111%

O=C(CC(CC(=O)c1ccccc1)c1ccccn1)c1ccccc1
inactive: DU-145 prostate 110% | K-562 leukemia 92.6% | MALME-3M melanoma 91.5% | MDA-MB-231 breast 92.7% | RXF 393 renal 111% | SF-268 CNS 105% | SF-539 CNS 106% | UACC-257 melanoma 105% | M14 melanoma 103% | HCT-15 colon 106% | HT29 colon 95.5% | SNB-75 CNS 92.6% | SNB-19 CNS 93.3% | PC-3 prostate 85.1% | SK-MEL-5 melanoma 95.4% | UACC-62 melanoma 87.2% | LOX IMVI melanoma 94.2% | SK-MEL-28 melanoma 110%

O=[N+]([O-])c1c(Cl)ncnc1Cl
inactive: DU-145 prostate 110% | K-562 leukemia 109% | MALME-3M melanoma 104% | MDA-MB-231 breast 120% | RXF 393 renal 108% | SF-539 CNS 88.9% | UACC-257 melanoma 86% | M14 melanoma 118% | HCT-15 colon 100% | HT29 colon 107% | SNB-75 CNS 87.7% | SNB-19 CNS 106% | SK-MEL-5 melanoma 111% | UACC-62 melanoma 110% | LOX IMVI melanoma 107% | SK-MEL-28 melanoma 105%

S=c1nc2[nH]c3ccccc3c2n[nH]1
inactive: DU-145 prostate 102% | K-562 leukemia 106% | MALME-3M melanoma 97.7% | MDA-MB-231 breast 86.6% | SF-268 CNS 87.6% | SF-295 CNS 72% | SF-539 CNS 85.1% | UACC-257 melanoma 107% | M14 melanoma 107% | HCT-15 colon 97.3% | HT29 colon 98.6% | SNB-75 CNS 103% | SNB-19 CNS 83.3% | PC-3 prostate 82.3% | SK-MEL-5 melanoma 90.1% | UACC-62 melanoma 87.1% | LOX IMVI melanoma 89.6% | SK-MEL-28 melanoma 91.7%

CN(C)c1ncnc2c1cnn2C
inactive: DU-145 prostate 104% | K-562 leukemia 97% | MALME-3M melanoma 103% | MDA-MB-231 breast 109% | SF-268 CNS 84.6% | SF-295 CNS 94.5% | SF-539 CNS 94.2% | UACC-257 melanoma 84.2% | M14 melanoma 103% | HCT-15 colon 113% | HT29 colon 109% | SNB-75 CNS 90.7% | SNB-19 CNS 99.1% | PC-3 prostate 85.2% | SK-MEL-5 melanoma 97.2% | UACC-62 melanoma 92.9% | LOX IMVI melanoma 94.9% | SK-MEL-28 melanoma 112%

CN1CCCN(C(c2ccccc2)c2ccc(Br)cc2)CC1 (configuration not stated)
inactive: DU-145 prostate 94.8% | K-562 leukemia 20.3% | MALME-3M melanoma 63.1% | MDA-MB-231 breast 49% | SF-268 CNS 61.6% | SF-295 CNS 57.8% | SF-539 CNS 75.2% | UACC-257 melanoma 91% | HCT-15 colon 63.8% | HT29 colon 39.1% | SNB-75 CNS 38.5% | SNB-19 CNS 99.6% | U251 CNS 71.1% | PC-3 prostate 61.4% | SK-MEL-5 melanoma 60.3% | LOX IMVI melanoma 69.7% | SK-MEL-28 melanoma 64.9%

CC(C)(C)CC1(C)NC(=O)NC1=O (configuration not stated)
inactive: DU-145 prostate 114% | K-562 leukemia 126% | MALME-3M melanoma 111% | MDA-MB-231 breast 118% | SF-268 CNS 119% | SF-295 CNS 108% | SF-539 CNS 109% | UACC-257 melanoma 114% | M14 melanoma 104% | HCT-15 colon 110% | HT29 colon 107% | SNB-75 CNS 83.8% | SNB-19 CNS 110% | U251 CNS 111% | PC-3 prostate 106% | SK-MEL-5 melanoma 108% | LOX IMVI melanoma 102% | SK-MEL-28 melanoma 116%

CCN(CC)CCCC(C)NC(=S)N/N=C(\C)c1ccccn1 (configuration not stated)
inactive: DU-145 prostate 42.1% | K-562 leukemia 38.7% | MALME-3M melanoma 33.5% | MDA-MB-231 breast 36.8% | RXF 393 renal 49.4% | SF-268 CNS 43.7% | SF-539 CNS 31.2% | UACC-257 melanoma 57.4% | M14 melanoma 37.2% | HCT-15 colon 32.7% | HT29 colon 35.8% | SNB-75 CNS 61.9% | SNB-19 CNS 45.7% | U251 CNS 37.2% | SK-MEL-5 melanoma 37.8% | UACC-62 melanoma 22.3% | LOX IMVI melanoma 39.3% | SK-MEL-28 melanoma 67.5%

O=C(O)c1cc(I)ccc1O
inactive: DU-145 prostate 116% | K-562 leukemia 114% | MALME-3M melanoma 90.3% | MDA-MB-231 breast 110% | SF-268 CNS 111% | SF-295 CNS 105% | SF-539 CNS 97.7% | UACC-257 melanoma 104% | M14 melanoma 110% | HCT-15 colon 101% | HT29 colon 104% | SNB-75 CNS 81.8% | SNB-19 CNS 93.1% | U251 CNS 100% | PC-3 prostate 104% | SK-MEL-5 melanoma 103% | LOX IMVI melanoma 92% | SK-MEL-28 melanoma 113%

O=C(O)CC1=CCCCC1
inactive: DU-145 prostate 102% | K-562 leukemia 102% | MALME-3M melanoma 90.8% | MDA-MB-231 breast 98% | SF-268 CNS 93.4% | SF-295 CNS 95.2% | SF-539 CNS 98.4% | UACC-257 melanoma 100% | M14 melanoma 95.8% | HCT-15 colon 98.1% | HT29 colon 105% | SNB-75 CNS 89.6% | SNB-19 CNS 97.2% | U251 CNS 105% | PC-3 prostate 96% | SK-MEL-5 melanoma 101% | UACC-62 melanoma 98% | LOX IMVI melanoma 94.5% | SK-MEL-28 melanoma 95.5%
